Assay results reported in PubChem BioAssay (NCI).
About 83,000 compounds went through this panel and 20% of them were active in at least one assay; those are over-represented in the sample as a whole.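 Step 1: grow cells in 96-well plates. Step 2: add test compound at a single concentration. Step 3: incubate 48 h. Step 4: record percent growth.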 The source made the active and inactive calls. The calls were made as follows: active = growth percent below 10; inactive = the rest.

Columns and labels:
Experiment in all cases: NCI-60 one-dose screen, 48 h (100 = growth as untreated, 0 = no growth, -100 = all killed)
Details in all cases: 10 µM unless noted
[1] = system: NCI-H23 lung
[2] = system: NCI-H226 lung
[3] = system: NCI-H322M lung
[4] = system: HOP-62 NSCLC
[5] = system: NCI-H460 lung
[6] = system: HOP-92 NSCLC
[7] = system: NCI-H522 lung
[8] = system: A549/ATCC NSCLC
[9] = system: 786-0 renal
[10] = system: COLO 205 colon
[11] = system: DU-145 prostate
[12] = system: K-562 leukemia
[13] = system: MALME-3M melanoma
[14] = system: MDA-MB-231 breast
[15] = system: RXF 393 renal
[16] = system: SF-268 CNS
[17] = system: SF-295 CNS
[18] = system: SF-539 CNS
[19] = system: UACC-257 melanoma
[20] = system: M14 melanoma

Measured: growth

NC(=O)c1c(NC(=O)c2ccc(C(F)(F)F)cc2)sc2c1CCC(=O)C2
inactive: [3] 92.1% | [4] 13.5% | [5] 19.1% | [8] 12.1% | [9] 24.5% | [11] 59% | [16] 13.2%
active: [1] -6.8% | [2] -24% | [6] -25.3% | [7] -25.9% | [10] -64.7% | [12] 7.94% | [13] -22.4% | [14] -14.5% | [15] -5.39% | [17] 4.24% | [18] -74.3% | [19] -18% | [20] -22%

CCN(CC)c1ccc(/C=N/NC(=O)c2ccc(S(N)(=O)=O)cc2)c(O)c1
inactive: [1] 20.7% | [2] 43.1% | [3] 22.1% | [4] 11.6% | [6] 53.1% | [7] 15.1% | [8] 16% | [10] 14.3% | [11] 31.1% | [12] 12.4% | [14] 34% | [16] 20.5% | [17] 12.6%
active: [5] 4.16% | [9] 4.11% | [13] -1.7% | [15] -4.11% | [18] 5% | [19] -10.2% | [20] 1.08%

COc1ccc(/C=N/NC(=O)CSc2nc(-c3cnccn3)cc(-c3cccs3)c2C#N)cc1
inactive: [1] 72.8% | [2] 75.1% | [3] 84.4% | [4] 53.4% | [5] 37.4% | [6] 63.1% | [7] 81.1% | [8] 50.5% | [9] 22.6% | [10] 68.1% | [11] 61.7% | [12] 79.5% | [13] 91.9% | [14] 70.5% | [15] 39.7% | [16] 83.5% | [17] 80.3% | [18] 39.1% | [19] 95.9% | [20] 77.4%

Cc1ccc(NC2=C(Cl)C(=O)c3nc(C)ccc3C2=O)c(C)c1
inactive: [2] 23.2% | [3] 36.7% | [4] 47.2% | [5] 46.2% | [6] 84.7% | [8] 46.5% | [9] 23.7% | [10] 98% | [13] 13.9% | [14] 11.9% | [15] 31.1% | [16] 24.8%
active: [1] -49.9% | [7] -38.3% | [11] -1.93% | [12] 2.95% | [17] -29.9% | [18] -61.9% | [19] -80.6% | [20] -58.3%

C=C(C)[C@@H]1CC[C@]2(COP(=O)(OCC)OCC)CC[C@]3(C)[C@H](CC[C@@H]4[C@@]5(C)CC[C@H](OP(=O)(OCC)OCC)C(C)(C)[C@@H]5CC[C@]43C)[C@@H]12
inactive: [1] 13.5% | [2] 28.3% | [3] 59.6% | [4] 63.5% | [5] 22.3% | [6] 42.2% | [7] 35.5% | [8] 28.4% | [9] 72.8% | [10] 44.2% | [11] 69.7% | [12] 19.6% | [13] 50.8% | [14] 50.7% | [15] 45.3% | [16] 64.6% | [17] 14.6% | [18] 70.5% | [19] 46.8% | [20] 51.6%

Cc1ccc(C(=O)CSc2nnc(-c3ccc(-c4ccc(Cl)cc4)nc3C)o2)cc1
inactive: [1] 93% | [2] 88.6% | [3] 95.8% | [4] 92.5% | [5] 107% | [6] 88% | [7] 91.7% | [8] 106% | [9] 104% | [10] 117% | [11] 115% | [12] 101% | [13] 96.1% | [14] 92.6% | [15] 119% | [16] 105% | [17] 92.5% | [18] 97.6% | [19] 118% | [20] 98.2%

Clc1ccc2[nH]cc(-c3cncn3CCc3ccc4c(c3)OCO4)c2c1
active: [6] 9.07%
inactive: [1] 62.9% | [2] 56.8% | [3] 75.5% | [4] 85.5% | [5] 81.6% | [7] 69.2% | [8] 73.2% | [9] 73.7% | [10] 80.5% | [11] 86.3% | [12] 48.8% | [13] 75.5% | [14] 65.8% | [15] 54.7% | [16] 66.5% | [17] 58.4% | [18] 83.8% | [19] 57.5% | [20] 78.8%

Cc1ccc2c(n1)C(=O)C(Cl)=C(Nc1cccc(C)c1C)C2=O
active: [1] -10.6% | [4] -0.0437% | [6] -1.44% | [7] -37.5% | [11] -11% | [12] -2.38% | [13] -5.61% | [14] -1.12% | [15] 7.14% | [16] 2.79% | [17] -52.6% | [18] -55.9% | [19] -77.5% | [20] -29.2%
inactive: [2] 18.7% | [3] 16.9% | [5] 36.8% | [8] 41.5% | [9] 21.9% | [10] 87.7%

CN1CCN(Cc2ccc(NC(=O)c3cncc(C#Cc4cnc5ccc(O[C@@H]6CCOC6)nn45)c3)cc2C(F)(F)F)CC1
active: [1] -65.2% | [2] -60.7% | [3] -49.3% | [4] -79.1% | [5] -83.3% | [6] -39.6% | [7] -72% | [8] -76.8% | [9] -87.9% | [10] -77.4% | [11] -91.1% | [12] -12.6% | [13] -89.6% | [14] -73.2% | [15] -79.1% | [16] -68.3% | [17] -88.5% | [18] -89% | [19] -74.6% | [20] -86.3%

C/C(=C(/C)C1CC1CCNC1CCC(NC(=O)OC(C)(C)C)CC1)c1ccccc1 (centres undefined)
active: [10] -56% | [12] 0.99%
inactive: [1] 70.8% | [2] 80.1% | [3] 89.2% | [4] 84.4% | [5] 57.6% | [7] 68.6% | [8] 73.4% | [9] 65.6% | [11] 84.6% | [13] 36.6% | [14] 72.9% | [15] 42.7% | [16] 84.7% | [17] 77.8% | [18] 63.5% | [19] 55.4% | [20] 21.3%

COC(=O)c1cccc(NC2=CC(=O)C(C)=C(C)C2=O)c1
inactive: [1] 63.9% | [2] 95% | [3] 104% | [4] 97.4% | [5] 104% | [7] 93.6% | [8] 109% | [9] 101% | [10] 114% | [11] 108% | [12] 69.3% | [13] 97.9% | [14] 76.4% | [15] 94.2% | [16] 97.3% | [17] 115% | [18] 97.2% | [19] 86.9% | [20] 108%

Fc1ccc2nc(-c3cnn4cccnc34)sc2c1
inactive: [1] 93.3% | [2] 83.1% | [3] 67.5% | [4] 85.1% | [5] 88.2% | [7] 93.5% | [8] 81% | [9] 101% | [10] 102% | [11] 103% | [12] 86.2% | [13] 108% | [14] 84.3% | [15] 92.9% | [16] 82.5% | [17] 100% | [18] 86.7% | [19] 100% | [20] 101%

O=C(CCCCCCN1CC(=O)N2[C@@H](C3CC3)c3[nH]c4ccccc4c3C[C@H]2C1=O)NO
inactive: [1] 66.4% | [2] 95% | [3] 74.6% | [4] 69.6% | [5] 74.5% | [7] 24.4% | [8] 99% | [9] 108% | [10] 98% | [11] 70.9% | [12] 21.5% | [13] 10.1% | [14] 83.7% | [15] 76.5% | [16] 93.6% | [17] 74.9% | [18] 60.7% | [19] 41.9% | [20] 60.2%

Cc1[nH]c(C(=O)Nc2ccccc2OCc2cccc(C(=O)NC3CCNC3)c2)c(Cl)c1Cl (centres undefined)
inactive: [2] 87.2% | [3] 70.2% | [13] 74.2% | [15] 78.8% | [16] 74.8% | [19] 103% | [20] 24.1%
active: [1] 8.19% | [4] 6.22% | [5] -62.9% | [7] -0.407% | [8] -51.2% | [9] -69.2% | [10] -43.3% | [11] -84.8% | [12] 0.128% | [14] -57.8% | [17] -85% | [18] -75.6%

CN1CCN(Cc2ccc(/C=N/Nc3ccnc4cc(Cl)ccc34)cc2)CC1
active: [12] 4.76%
inactive: [1] 89.2% | [2] 88.4% | [3] 87.5% | [4] 80.5% | [5] 83.1% | [7] 101% | [8] 83.7% | [9] 77.7% | [10] 93.2% | [11] 75.1% | [13] 94.5% | [14] 71.5% | [15] 74.6% | [16] 99.8% | [17] 90% | [18] 64.7% | [19] 111% | [20] 96.9%
